Reference: PubChem BioAssay (NCATS)
Inconclusive results are not listed. Entries that show only a call come without a potency. Activity calls are given as the source filed them. Calls follow the shape of the dose curve; as a rule, active = well fitted inhibition curve with a large enough effect; inconclusive = small, poorly fitted or top-dose-only effect; inactive = flat fitted curve, though single readings scatter.

test system: TAB109; assay: qHTS profiling for inhibitors of Plasmodium falciparum proliferation (AID 504749); also: nearly all actives have a fitted effect of over 60% in size; settings: P. falciparum in erythrocytes, SYBR Green DNA, 72 h; series mostly up to 28.7 µM
Method in brief: (§1)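 Three-day growth assay of blood-stage parasites in erythrocytes (0.3% parasitemia, 2.5% hematocrit) at 37 C, 5% CO2, quantified by SYBR Green DNA staining after overnight detergent lysis.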
Potency is read from the fitted curve at half-maximal effect.

Structure (SMILES)	Potency
CC(c1cc2ccccc2s1)N(O)C(N)=O (stereo not drawn)	inactive
CNC[C@H](O)c1cccc(O)c1	inactive
O=NN(CCCl)C(=O)NCCCl	inactive
Cc1c(C)c2c(c(C)c1O)CCC(C)(COc1ccc(CC3SC(=O)NC3=O)cc1)O2 (stereo not drawn)	inactive
NC(N)=NC(=O)c1nc(Cl)c(N)nc1N	10 µM (active)
O=c1n(CCCN2CCN(c3cccc(Cl)c3)CC2)nc2ccccn12	inactive
Cc1[nH]c(=O)c(C#N)cc1-c1ccncc1	inactive
N=c1nc(N2CCCCC2)cc(N)n1O	inactive
CC(C[N+](C)(C)C)OC(N)=O (stereo not drawn)	inactive
CCCCNc1cc(C(=O)O)cc(S(N)(=O)=O)c1Oc1ccccc1	inactive
Cc1cn[nH]c1	inactive
Cc1[nH]c(=O)c(C#N)cc1-c1ccc2nccn2c1	inactive
CCOC(=O)C1=C[C@]2(CC)CCCN3CCc4c(n1c1ccccc41)[C@@H]32	10 µM (active)
CC(=O)Oc1ccccc1C(=O)O	inactive
CCc1ccc(CCOc2ccc(CC3SC(=O)NC3=O)cc2)nc1 (stereo not drawn)	inactive
NC(=O)c1cnccn1	inactive
O=C1CCC(N2C(=O)c3ccccc3C2=O)C(=O)N1 (stereo not drawn)	inactive

test system: TAB113; assay: as above; settings: P. falciparum in erythrocytes, SYBR Green DNA, 72 h; series mostly up to 28.7 µM
Method in brief: as §1

Structure (SMILES)	Potency
CC(c1cc2ccccc2s1)N(O)C(N)=O (stereo not drawn)	inactive
CNC[C@H](O)c1cccc(O)c1	inactive
O=NN(CCCl)C(=O)NCCCl	inactive
Cc1c(C)c2c(c(C)c1O)CCC(C)(COc1ccc(CC3SC(=O)NC3=O)cc1)O2 (stereo not drawn)	11.2 µM (active)
O=c1n(CCCN2CCN(c3cccc(Cl)c3)CC2)nc2ccccn12	inactive
Cc1[nH]c(=O)c(C#N)cc1-c1ccncc1	inactive
N=c1nc(N2CCCCC2)cc(N)n1O	inactive
CC(C[N+](C)(C)C)OC(N)=O (stereo not drawn)	inactive
CCCCNc1cc(C(=O)O)cc(S(N)(=O)=O)c1Oc1ccccc1	inactive
Cc1cn[nH]c1	inactive
CC(C)NCC(O)COc1ccc(COCCOC(C)C)cc1 (stereo not drawn)	inactive
Cc1[nH]c(=O)c(C#N)cc1-c1ccc2nccn2c1	inactive
CC(=O)Oc1ccccc1C(=O)O	inactive
CCc1ccc(CCOc2ccc(CC3SC(=O)NC3=O)cc2)nc1 (stereo not drawn)	inactive
NC(=O)c1cnccn1	inactive
O=C1CCC(N2C(=O)c3ccccc3C2=O)C(=O)N1 (stereo not drawn)	inactive
